Screens from PubChem.
VACV mCherry inh = vaccinia inhibition (mCherry reporter) | Vaccinia virus mCherry reporter infection, fluorescence | 310,000 tested, 0.63% active | AID 720579 | Potency, µM (highest dose often 36.5 µM), without a hit: at the top dose activity change, negative = inhibition, most hits filed as inhibitors; calls by dose curve; tested in A549 cells; note: % is set by controls: 0 for no effect and ±100 for the full control effect; nearly all actives have a fitted effect of over 35% in size
MARV entry inh = inhibitors of Marburg virus binding or cell entry; 300,000 tested, 1.8% active; Marburg virus pseudotyped entry inhibition, cell reporter; AID 540276; Potency, µM (highest dose often 37.8 µM), without a hit: top-dose activity change, negative = inhibition, usual class: inhibitors; calls by dose curve; tested in HEK293 cells; note: % is set by controls: 0 for no effect and ±100 for the full control effect
LASV entry inh = inhibitors of Lassa virus binding or cell entry | Lassa virus pseudotype entry inhibition, cell reporter | Potency, µM (titrated, usually from 37.9 µM), without a hit: top-dose activity change, negative = inhibition, usual class: inhibitors | 300,000 tested, 1.2% active | AID 540256; calls by dose curve; tested in HEK293 cells; note: % is set by controls: 0 for no effect and ±100 for the full control effect; nearly all actives have a fitted effect of over 50% in size
Vaccinia Venus = inhibitors of vaccinia virus (Venus reporter) | Vaccinia virus Venus reporter expression, fluorescence | Potency, µM (doses to about 36.5 µM), inactives show top-dose activity change, negative = inhibition, hits mostly inhibitors | 330,000 tested, 0.46% active; calls by dose curve; tested in A549 cells; note: % is set by controls: 0 for no effect and ±100 for the full control effect; nearly all actives have a fitted effect of over 30% in size
HCV inh = inhibitors of hepatitis C virus infection; 340,000 tested, 3.4% active; AID 651820; Potency, µM (highest dose often 41.8 µM), for inactives: top-dose activity change, negative = inhibition, usual class: inhibitors; Huh7.5.1 HCVcc-Cre infection, luciferase reporter, 44 h; note: % is set by controls: 0 for no effect and ±100 for the full control effect
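Luciferase read-out (15 sec integration) after a 15 min room-temperature substrate step quantifies HCVcc-Cre infection. Cells, 1,000 per well, had compound added 4 h post-plating, then virus at ~0.5 moi, and were cultured 44 h.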
HCV confirm = HCV inhibition, cherry-pick confirmation; shares compounds with HCV inh; HCVcc-Cre infectious virus cell assay, luciferase, inhibition; Potency, µM (top dose mostly 41.8 µM), for inactives: at the top dose activity, negative = inhibition, usual class: inhibitors; 640 tested, 78% active; AID 720575; note: nearly all actives have a fitted effect of over 80% in size
HCV cytotox = host cell cytotoxicity counter-screen for HCV inhibitors; AID 720576; Potency, µM (series often up to 41.8 µM), for the others: at the highest dose activity change, negative = cytotoxicity, hits mostly inhibitors; 640 tested, 22% active; shares compounds with HCV inh; HCV host cell line cytotoxicity counterscreen;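 note: 44 h compound exposure; % is set by controls: 0 for no effect and ±100 for the full control effect; nearly all actives have a fitted effect of over 55% in size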
The depositor's hits bear a star; i = inactive; ? = inconclusive; . = no result given; [ ] = another dose, or the depositor's remark. Sampled rows, rich in hits. Any-hit rate of the full collection: about 4.6%. Unless noted, calls come from the whole dose curve; as a rule, active = well fitted curve in the direction sought with a large enough effect; inconclusive = small, poorly fitted or top-dose-only effect, or another doubt; inactive = no such curve, though single readings can be large; an effect the other way counts as inactive or inconclusive. Potency is the fitted concentration of half-maximal effect.

SMILES | VACV mCherry inh | MARV entry inh | LASV entry inh | Vaccinia Venus | HCV inh | HCV confirm | HCV cytotox
Cc1cccc(C(=O)N[C@H](C(=O)Nc2nnc(C3CC3)s2)C(C)C)c1 | -14.1% | 19.7% | 8.4% | -13.7% | 2.3% | . | .
COc1ccc(OC)c(NC(=O)Cc2csc(NC(=O)Nc3ccccc3OC)n2)c1 | -29.4% | ? | -18.6%[46.1 µM] | -26.8% | 8.91µM* | 9.95µM* | 37.4%
CCOc1ccc(S(=O)(=O)NCc2ccncc2)cc1 | . | ? | ? | . | ? | 0.281µM* | 0.25µM*
CCCCC(=O)N(Cc1ccc(-c2ccccc2-c2nn[nH]n2)cc1)[C@@H](C(=O)O)C(C)C | i | . | . | -16.6% | . | . | .
CCN(CC)c1ccc(NC(=O)/C=C/c2cc(Br)ccc2OC)cc1 | -21.0% | -5.4% | -6.7% | ? | ? | 12.5µM* | ?
Cc1ccccc1NC(=O)CSc1nc2ccccc2c(=O)n1C | -13.0% | -29.2% | 0.0% | -16.4% | 3.16µM* | 8.87µM* | 14.1µM*
O=C(O)[C@H]1/C(=C/CO)O[C@@H]2CC(=O)N21 | i | . | . | -5.9% | . | . | .
COCC(C)n1c(SCC(=O)N2CCc3ccccc3C2)nc2ccccc2c1=O (configuration not stated) | ? | ? | ? | -18.2% | ? | 19.9µM* | -2.7%
COc1ccc(NC(=O)CN(Cc2ccccc2)S(=O)(=O)c2ccc(C)cc2)cc1Cl | -28.1% | . | ? | -13.4% | . | . | .
C[N+]1(CC(=O)c2c3ccccc3cc3ccccc23)CCOCC1 | 12.9% | . | . | -7.1% | . | . | .
COc1ccc(Nc2nc(NC(C)(C)C)nc(N3CCOCC3)n2)c(OC)c1 | . | 13µM* | -6.8% | . | 7.08µM* | 7.05µM* | 15.7%
COc1ccc(C(=O)c2ccc(OC)c(OC)c2OC)cc1 | -6.4% | ? | -25.9% | -26.1% | ? | . | .
COc1ccc(/C=N\NC(=O)c2ccccc2[N+](=O)[O-])cc1COc1c(F)c(F)c(F)c(F)c1F | -29.6% | ? | -14.7% | -24.9% | 2.51µM* | 12.5µM* | -20.4%
Cc1noc(C)c1S(=O)(=O)N(CC(=O)NCc1ccccc1Cl)c1ccc(C(C)C)cc1 | -9.8% | -41.6%[46.1 µM] | -22.3%[46.1 µM] | ? | . | . | .
CCCCOc1ccc(CNC(=O)c2cnc3sc(N4CCCCCC4)nn3c2=O)cc1 | -17.0% | . | -3.9%[46.1 µM] | -11.8% | . | . | .
O=C(/C=C/c1ccco1)OCC(=O)c1ccc(OC(F)F)cc1 | . | . | . | . | 13.3% | . | .
Cc1ccc(S(=O)(=O)N(C)C)cc1-n1c(SCC(=O)Nc2ccc(F)cc2Cl)nc2ccccc2c1=O | -14.8% | ? | ? | -13.8% | 1.26µM* | 14.1µM* | 38.2%
CC(=O)N1N=C2c3ccccc3CCC2C1c1ccc(F)cc1 (configuration not stated) | -2.8% | ? | ? | -18.3% | -7.7% | . | .
Cc1ccc(S(=O)(=O)NCc2ccncc2)cc1 | -24.5% | ? | 10.3% | ? | 2.82µM* | 2.23µM* | 8.87µM*
Cc1ccc(NC(=O)CN(C)CC(=O)Nc2ccccc2-c2ccccc2)cc1 | i | ? | ? | -24.2% | ? | . | .
O=C(CC1N=C2c3ccccc3N=C(SCc3cccc(Cl)c3)N2C1=O)NC1CCCCC1 (configuration not stated) | -20.2% | . | -9.1%[46.1 µM] | -17.0% | . | . | .
Cc1ccc(S(=O)(=O)c2cc3cc(Br)ccc3oc2=O)cc1 | i | -6.9% | -25.6% | -14.5% | 42.2% | . | .
CCN1C(=NCCc2cccnc2)NC(CCc2ccccc2)C(C(=O)OC)=C1C (configuration not stated) | . | 38.2%[14.2 µM] | . | . | . | . | .
O=C(NNc1ccnc2cc(Cl)ccc12)C1CCCCC1 | -1.3% | ? | -4.4% | -10.4% | 2.82µM* | 0.887µM* | 1.58µM*
CC1CCN(CCCCOc2ccccc2-c2ccccc2)CC1 | ? | 2.31µM* | 2.06µM* | ? | ? | 19.9µM* | -28.2%
SMILES | VACV mCherry inh | MARV entry inh | LASV entry inh | Vaccinia Venus | HCV inh | HCV confirm | HCV cytotox
Cc1cc(C(=O)N/N=C/c2ccc(O)c(O)c2O)c(C)n1-c1ccccc1 | -24.4% | ? | ? | -5.4% | 5.62µM* | 12.5µM* | ?
CN1CCN(c2ccc([N+](=O)[O-])c3no[n+]([O-])c23)CC1 | ? | 0.562µM* | 0.316µM* | ? | 2.24µM* | 22.3µM* | 22.3µM*
CCc1cccc(NC(=O)CN2Cc3ccccc3C2=O)c1 | -14.3% | . | 5.6%[46.1 µM] | -6.8% | . | . | .
COc1cc(C[C@@H](C)[C@@H](C)Cc2ccc(O)c(OC)c2)ccc1O | ? | . | . | ? | -13.4% | . | .
Cc1nnsc1C(=O)NC1CCCc2c1cnn2-c1ccc(C(C)(C)C)cc1 (configuration not stated) | . | . | . | . | 1.58µM* | 3.15µM* | 5.6µM*
O=C(Nc1ccc([N+](=O)[O-])cc1)/C(=C/c1cccc([N+](=O)[O-])c1)NC(=O)C1CCCCC1 | -6.9% | ? | -3.1% | -13.7% | ? | 22.3µM* | 48.2%
COc1ccc(C(=O)c2ccc(N(C)C)cc2)c2ccccc12 | ? | ? | ? | ? | ? | -22.4% | -18.8%
CCc1ccc(NCc2cc3cc(OC)c(OC)cc3n(CC(=O)Nc3cc(C)ccc3C)c2=O)cc1 | -18.0% | . | ? | -18.6% | . | . | .
CCC1CN(CC(=O)N(C)Cc2nc3ccccc3[nH]2)Cc2cc(OC)ccc2O1 (configuration not stated) | -9.8% | . | . | 5.3% | . | . | .
Cc1cc(N2CCN(Cc3nc(-c4ccc(Cl)cc4)oc3C)CC2)cc(C)n1 | -27.1% | 3.98µM* | ? | ? | 2.24µM* | 9.95µM* | ?
